Shown are actives, neighbours in structure and some others; about 2.3% of the full set was active somewhere.
Bim-Mcl-1: inhibitors of Bim-Mcl-1 interaction, human; Q07820; Bead-based flow cytometry, Bim peptide-Mcl-1 binding; inhibition, % at 10 µM; hit rate 0.1% among 190,000; in the data active = inhibition above about 40%;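 note: 0% = no compound tracer wells and 100% = peptide blocker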
Target sequence (Q07820 whole entry, looked up): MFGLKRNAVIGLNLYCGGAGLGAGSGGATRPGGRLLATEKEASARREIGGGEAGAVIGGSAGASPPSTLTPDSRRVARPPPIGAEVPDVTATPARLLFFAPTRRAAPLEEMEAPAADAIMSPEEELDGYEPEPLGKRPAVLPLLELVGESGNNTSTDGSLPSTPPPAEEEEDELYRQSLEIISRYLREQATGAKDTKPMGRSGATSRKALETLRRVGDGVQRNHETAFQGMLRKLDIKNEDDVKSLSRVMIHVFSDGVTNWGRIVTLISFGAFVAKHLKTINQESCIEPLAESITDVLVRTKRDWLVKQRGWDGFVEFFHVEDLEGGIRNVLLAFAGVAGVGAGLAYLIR
Mcl1 Noxa PPI: Mcl-1/Noxa interaction inhibition; Q07820; TR-FRET Mcl-1/Noxa peptide binding, 2 h; inhibition, % at 21.7 µM; hit rate 1.5% among 220,000; AID 1022;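 active = compounds that cut the protein-peptide binding signal by more than 50% relative to plate controls in a single-dose test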;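 note: His-tagged Mcl-1 with rhodamine Noxa BH3 peptide and terbium anti-His antibody; 0% = Mcl-1 plus Noxa peptide wells and 100% = peptide-only wells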
MCL1-BIM inh: MCL1-BIM-BH3 interaction inhibition (human) | Q07820 | GST-MCL1 / FITC-Bim-BH3 fluorescence polarization | inhibition, % at 10.9 µM | hit rate 0.68% among 320,000 | AID 2057;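 active = inhibition above the mean inhibition of all tested compounds plus 3 SD, set per campaign, cut at about 40% in these data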;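 note: 0% = DMSO wells and 100% = unlabeled Bim-BH3 peptide control; higher means more loss of mP so more displacement of Bim peptide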
Mcl1 Bid PPI: Mcl-1/Bid interaction inhibition; Q07820; TR-FRET Mcl-1/Bid-Dy647 peptide binding, 1536-well; inhibition, % at 21.7 µM; hit rate 0.97% among 220,000;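 active = compounds that cut the binding signal by more than half at the single screening dose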;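 note: His-tagged Mcl-1 with europium anti-His antibody binding Bid BH3 peptide; 0% = Mcl-1 plus peptide wells and 100% = peptide-only wells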
GLD-1 TGE inh: GLD-1-TGE RNA interaction inhibition (C. elegans); Q17339; purified GLD-1 + fluorescein TGE RNA, fluorescence polarization; inhibition, % at 5.96 µM; hit rate 0.44% among 320,000;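 active = percent inhibition above a per-plate cutoff, the plate mean of test compounds plus 3 SD, cut at about 30% in these data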;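 note: 0% = DMSO wells with GLD-1 and probe and 100% = wells lacking GLD-1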
BCLXL inh: Bcl-xL (human) inhibition | hit rate 0.7% among 320,000 | Q07817 | AID 2129 | inhibition, % at 10.9 µM | GST-Bcl-xL / FITC-Bim BH3 peptide fluorescence polarization;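 active = inhibition above the mean of all tested compounds plus 3 SD, cutoff set per campaign, cut at about 30% in these data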;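 note: 0% = DMSO wells and 100% = unlabeled Bim-BH3 peptide competitor; inhibitors lower millipolarization by displacing the labeled peptide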
Target sequence (Q07817 whole entry, looked up): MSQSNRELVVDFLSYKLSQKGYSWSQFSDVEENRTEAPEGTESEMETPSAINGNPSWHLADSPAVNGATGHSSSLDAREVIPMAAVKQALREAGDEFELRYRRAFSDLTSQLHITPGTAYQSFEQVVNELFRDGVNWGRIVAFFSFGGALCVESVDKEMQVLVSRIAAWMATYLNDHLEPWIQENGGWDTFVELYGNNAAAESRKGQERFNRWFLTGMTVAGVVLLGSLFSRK
The depositor's hits bear a star; · = not tested or not shown.

SMILES	Bim-Mcl-1	Mcl1 Noxa PPI	MCL1-BIM inh	Mcl1 Bid PPI	GLD-1 TGE inh	BCLXL inh
COCCn1c(SCC(=O)Nc2ccccc2C)nc2c(oc3ccccc32)c1=O	-4	5	11	54*	17	4
COc1cc(/C=N/NC(=O)CSc2n[nH]c(=O)[nH]c2=O)cc(OC)c1O	8	61*	10	-34	3	6
Oc1ccc(C=NCC2COc3ccccc3O2)cc1 (stereo not drawn)	80*	14	3	-9	5	-1
CC(=O)C1=C(C)NC(=O)CC1c1ccc(Br)cc1 (stereo not drawn)	-1	1	-3	-28	-4	6
[S-]C(=Nc1ccc(Cl)cc1)N[n+]1ccccc1	0	15	5	-75	5	7
COc1ccc(-c2noc(CNS(=O)(=O)c3ccc(NC(C)=O)cc3)n2)cc1OC	·	·	1	·	2	2
COc1cc(C(c2nnnn2C2CCCC2)N2CCc3ccccc3C2)ccc1O (stereo not drawn)	0	77*	11	9	2	5
CCSc1ccccc1C(=O)NCc1ccc(S(N)(=O)=O)cc1	-3	53*	12	-5	3	-3
CC1(C)Cc2ccccc2C(NNC(=O)c2cccnc2)=N1	0	17	7	-3	0	5
CCC(=O)Nc1nnc(Sc2ccc(N(C)C)cc2)s1	-2	14	4	-44	0	4
O=C(COC(=O)c1cc(-c2ccco2)nc2ccccc12)NCc1ccc2c(c1)OCO2	1	76*	16	22	10	11
CCOC(=O)c1sc(N)nc1-c1ccccc1	1	5	5	-5	4	7
CCOc1ccccc1C(=O)NC1CC2CCCC(C1)N2Cc1nnnn1Cc1ccco1 (stereo not drawn)	-2	4	-11	-25	2	-5
COc1ccc2c(c1)OC[C@H]1[C@H]2N2C(=O)CN(Cc3ccc(C)cc3)C(=O)[C@@]2(C)[C@H]1c1ccccc1	·	·	-4	·	-2	-1
NC(CS(=O)O)C(=O)O (stereo not drawn)	·	·	9	·	-1	4
Cc1ccc(C)c(S(=O)(=O)N2CCCC2CNC(=O)C(=O)NC2CCCC2)c1 (stereo not drawn)	·	·	1	·	0	8
CCOC(=O)c1ccc(NC(=O)c2ccccc2[N+](=O)[O-])cc1	-2	4	-3	-33	2	0
O=C(/C=C/c1ccc(O)c(O)c1)O[C@H](Cc1ccc(O)c(O)c1)C(=O)O	·	93*	·	-105	·	·
COc1cc(/C=C2\SC(=Nc3c(C)n(C)n(-c4ccccc4)c3=O)NC2=O)ccc1O	0	51*	·	-35	·	·
Cc1ccccc1C(=O)Nc1cccc(-c2ccc(N3CCOCC3)nn2)c1	·	·	4	·	4	5
COC(=O)CN1C2=NCCCN2c2ccccc21	0	-10	0	-17	-6	3
CCOc1cc(/C=C(\C#N)C(=O)Nc2ccccn2)ccc1O	·	·	-7	·	-14	-2
CCOc1ccc(CNc2ccc(N3CCCC3)cc2)cc1	6	66*	12	-29	7	16
COc1cc(/C=N/NC(=O)C(=O)NCc2ccco2)cc(Br)c1O	·	56*	4	-22	0	-1
O=C(Nc1ccc2oc(=O)ccc2c1)c1ccc(-c2cccc([N+](=O)[O-])c2)o1	·	70*	24	80*	9	-14
SMILES	Bim-Mcl-1	Mcl1 Noxa PPI	MCL1-BIM inh	Mcl1 Bid PPI	GLD-1 TGE inh	BCLXL inh
N#CC1=C(N)Oc2c(ccc3cccnc23)C1c1ccccc1 (stereo not drawn)	·	-12	25	-19	-3	10
CC1CN(C2CCN(C(=O)COc3ccc(Cl)cc3)CC2)CC(C)O1 (stereo not drawn)	-1	35	-5	57*	2	2
COc1ccccc1-c1coc2c(CN3CCN(CCO)CC3)c(O)ccc2c1=O	·	·	2	·	5	4
CC(=O)C1=C(C)NC(SCC(=O)c2ccc(F)cc2)=C(C#N)C1CC(C)C (stereo not drawn)	-9	52*	8	-16	5	10
Cc1ccc(-c2nnc3ccc(SC(C)C(=O)O)nn23)cc1 (stereo not drawn)	-2	78*	0	-8	4	1
O=C(Nc1nc(-c2ccccc2)cs1)c1ccc2c(c1)S(=O)(=O)c1ccccc1C2=O	0	40	-3	30	5	6
Cc1ccc(NC(=O)CCn2c(=S)oc3ccccc32)cc1	2	15	1	17	3	2
O=C(CN1CCN(CCN2C(=O)c3cccc4cccc(c34)C2=O)CC1)c1ccc(F)cc1	-1	18	12	98*	4	16
CCS(=O)(=O)N1CCN(c2ccc(C(=O)N3CCOCC3)cc2[N+](=O)[O-])CC1	·	16	-3	17	-6	-3
CCN(CC)c1ccc(NC(=O)c2nc3nc(C)cc(C(F)F)n3n2)cc1	-4	58*	-6	-33	-5	-3
Cc1cc(C)c(C(=O)C(C)OC(=O)Cn2cnc3c2c(=O)n(C)c(=O)n3C)cc1C (stereo not drawn)	·	·	-6	·	1	1
CCOC(=O)C1(Cc2cccc(OC)c2)CCN(Cc2cccc(OC)c2OC)CC1	78*	5	5	-25	8	-4
CN(C)S(=O)(=O)c1cc(S(=O)(=O)N(C)C)c(Cl)cc1N	2	28	3	70*	-4	1
Cc1ccc(-n2cc(CNCC3CC(=O)N(C4CC4)C3)c(-c3cccc(C)c3)n2)cc1 (stereo not drawn)	0	13	-1	-24	-1	0
CN(C)NC1CCS(=O)(=O)C1 (stereo not drawn)	-1	52*	3	-9	3	3
NS(=O)(=O)c1ccc(NC(=O)C2Cc3ccccc3CN2C(=O)c2ccco2)cc1 (stereo not drawn)	·	·	15	·	-1	38*
O=C(O)CS(=O)(=O)CC(=O)O	-3	23	-3	58*	-3	6
CC(C)OP(=O)(c1ccc(N(C)C)cc1)C(O)c1cccnc1 (stereo not drawn)	·	-1	-5	-32	-1	5
COc1ccc(CCNC(=O)CN(c2cccc([N+](=O)[O-])c2)S(C)(=O)=O)cc1OC	1	-8	5	-16	-4	3
CCOc1cc(-c2cc(-c3ccc(C)cc3)nc(N)c2C#N)ccc1O	2	19	21	5	15	30*
O=C(c1cnccn1)N1CCN(c2ccccc2F)CC1	57*	-9	2	-28	0	1
COc1ccccc1OCC(=O)Nc1c2c(nn1-c1ccccc1)CS(=O)(=O)C2	·	·	6	·	-6	2
COc1ccc(NC(=O)CSc2nnc(-c3ccco3)c(-c3ccco3)n2)cc1OC	·	·	8	·	-1	11
Cc1ccnc2nc(C(=O)OCC(=O)c3ccc(NC(=O)CC(C)C)cc3)nn12	·	·	·	·	-5	·
COc1cc(C)c(Cl)cc1S(=O)(=O)N(C)C	4	0	8	5	4	6
COc1ccc(CCNC(=O)[C@@H](NC(=O)c2ccccc2F)C(C)C)cc1OC	0	15	-12	-20	4	-15
COc1cccc2c1-c1c(O)cccc1C2=O	·	·	36	·	3	43*

From PubChem
